Test [1] concerns the target High affinity nerve growth factor receptor (Homo sapiens) (UniProt P04629). Particulars: at 1 µM.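 Note: each value is the mean percent inhibition of TRKA.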
For test [2], the target named is BDNF/NT-3 growth factors receptor (Homo sapiens) (UniProt Q16620). Particulars: at 0.1 µM.
For test [3] the target is unchanged. Particulars: at 1 µM.
Test [4] concerns the target NT-3 growth factor receptor (Homo sapiens) (UniProt Q16288). As to conditions: at 0.1 µM.
Test [5] has the same target. Particulars: at 1 µM.
Test [6] deals with T1, Tyrosine-protein kinase TXK (Homo sapiens) (UniProt P42681).
T1 sequence (whole entry): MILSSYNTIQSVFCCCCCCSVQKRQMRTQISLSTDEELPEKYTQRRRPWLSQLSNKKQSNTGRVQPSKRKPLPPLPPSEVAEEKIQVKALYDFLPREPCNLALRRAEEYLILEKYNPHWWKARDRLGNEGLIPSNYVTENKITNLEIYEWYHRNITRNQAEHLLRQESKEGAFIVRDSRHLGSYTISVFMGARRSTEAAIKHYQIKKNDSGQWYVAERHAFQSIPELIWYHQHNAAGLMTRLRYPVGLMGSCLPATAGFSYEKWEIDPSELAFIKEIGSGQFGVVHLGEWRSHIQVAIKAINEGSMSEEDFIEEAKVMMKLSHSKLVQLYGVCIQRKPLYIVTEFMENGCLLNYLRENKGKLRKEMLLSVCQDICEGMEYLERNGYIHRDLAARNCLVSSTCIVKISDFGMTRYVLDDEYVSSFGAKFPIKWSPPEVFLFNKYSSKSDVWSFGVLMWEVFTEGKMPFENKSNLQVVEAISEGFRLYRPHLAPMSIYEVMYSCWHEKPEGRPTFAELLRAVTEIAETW
As to conditions: at 0.1 µM.

In test [7] the target is T1, Tyrosine-protein kinase TXK (Homo sapiens). Particulars: at 1 µM.
Test [8] has as its target Non-receptor tyrosine-protein kinase TYK2 (Homo sapiens) (UniProt P29597). As to conditions: at 0.1 µM.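 Note: each value is a mean of the inhibition readings.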
In test [9] the target is T2, Dual specificity protein kinase TTK (Homo sapiens) (UniProt P33981).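 Note: reported figures are mean TTK inhibition at 1 µM.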
T2 sequence (whole entry): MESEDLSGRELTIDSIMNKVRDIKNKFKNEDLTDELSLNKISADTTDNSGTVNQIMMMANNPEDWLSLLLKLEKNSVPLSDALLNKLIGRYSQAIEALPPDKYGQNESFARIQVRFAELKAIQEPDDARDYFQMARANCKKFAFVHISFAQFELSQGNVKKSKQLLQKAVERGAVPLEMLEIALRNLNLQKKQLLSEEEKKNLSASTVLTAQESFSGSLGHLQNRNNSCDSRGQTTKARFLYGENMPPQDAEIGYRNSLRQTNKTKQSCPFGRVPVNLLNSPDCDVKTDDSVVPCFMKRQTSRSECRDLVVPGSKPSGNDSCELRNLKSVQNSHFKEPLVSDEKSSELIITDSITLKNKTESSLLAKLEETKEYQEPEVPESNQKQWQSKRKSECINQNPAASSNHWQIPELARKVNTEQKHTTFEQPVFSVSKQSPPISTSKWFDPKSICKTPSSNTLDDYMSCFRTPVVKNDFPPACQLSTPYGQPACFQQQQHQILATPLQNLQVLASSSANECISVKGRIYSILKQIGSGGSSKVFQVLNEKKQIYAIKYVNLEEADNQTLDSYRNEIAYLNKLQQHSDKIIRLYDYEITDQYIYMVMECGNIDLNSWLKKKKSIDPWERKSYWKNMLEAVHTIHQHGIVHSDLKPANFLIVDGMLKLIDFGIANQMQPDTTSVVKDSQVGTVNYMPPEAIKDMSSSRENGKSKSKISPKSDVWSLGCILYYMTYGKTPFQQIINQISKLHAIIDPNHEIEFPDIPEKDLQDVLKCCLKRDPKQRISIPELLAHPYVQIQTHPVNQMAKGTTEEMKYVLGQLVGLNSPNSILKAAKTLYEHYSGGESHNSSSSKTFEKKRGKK
As to conditions: at 1 µM.

Test [10] has as its target T3, Aurora kinase A (Homo sapiens) (UniProt O14965).
T3 sequence (whole entry): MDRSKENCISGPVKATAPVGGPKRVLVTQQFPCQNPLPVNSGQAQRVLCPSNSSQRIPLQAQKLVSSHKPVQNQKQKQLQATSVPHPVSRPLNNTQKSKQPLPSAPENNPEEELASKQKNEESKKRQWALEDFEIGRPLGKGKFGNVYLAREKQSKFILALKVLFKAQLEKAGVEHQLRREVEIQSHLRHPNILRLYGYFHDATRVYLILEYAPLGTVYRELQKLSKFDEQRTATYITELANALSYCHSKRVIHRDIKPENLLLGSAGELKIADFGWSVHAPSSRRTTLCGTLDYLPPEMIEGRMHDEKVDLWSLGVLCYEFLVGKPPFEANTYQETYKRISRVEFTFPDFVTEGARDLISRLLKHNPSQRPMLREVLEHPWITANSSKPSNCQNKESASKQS
As to conditions: at 0.1 µM.

Test [11] concerns the target T3, Aurora kinase A (Homo sapiens). As to conditions: at 1 µM.
Test [12] deals with Aurora kinase B (Homo sapiens) (UniProt Q96GD4). As to conditions: at 0.1 µM.
Test [13] shares this target. Particulars: at 1 µM.
Test [14] has as its target T4, Aurora kinase C (Homo sapiens) (UniProt Q9UQB9).
T4 sequence (whole entry): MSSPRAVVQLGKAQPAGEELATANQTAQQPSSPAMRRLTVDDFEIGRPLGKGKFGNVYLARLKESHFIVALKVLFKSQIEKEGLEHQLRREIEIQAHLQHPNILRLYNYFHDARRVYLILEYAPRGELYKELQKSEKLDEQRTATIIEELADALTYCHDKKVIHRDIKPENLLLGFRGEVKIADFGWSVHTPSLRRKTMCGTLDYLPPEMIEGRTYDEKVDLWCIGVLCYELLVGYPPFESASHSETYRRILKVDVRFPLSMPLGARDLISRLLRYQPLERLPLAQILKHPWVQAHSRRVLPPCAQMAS
As to conditions: at 0.1 µM.

For test [15], the target named is T4, Aurora kinase C (Homo sapiens). Particulars: at 1 µM.
Test [16] has as its target Serine/threonine-protein kinase 10 (Homo sapiens) (UniProt O94804). As to conditions: at 0.1 µM.
Test [17] has the same target. Particulars: at 1 µM.
Test [18] has as its target T5, Mitogen-activated protein kinase kinase kinase kinase 2 (Homo sapiens) (UniProt Q12851).
T5 sequence (whole entry): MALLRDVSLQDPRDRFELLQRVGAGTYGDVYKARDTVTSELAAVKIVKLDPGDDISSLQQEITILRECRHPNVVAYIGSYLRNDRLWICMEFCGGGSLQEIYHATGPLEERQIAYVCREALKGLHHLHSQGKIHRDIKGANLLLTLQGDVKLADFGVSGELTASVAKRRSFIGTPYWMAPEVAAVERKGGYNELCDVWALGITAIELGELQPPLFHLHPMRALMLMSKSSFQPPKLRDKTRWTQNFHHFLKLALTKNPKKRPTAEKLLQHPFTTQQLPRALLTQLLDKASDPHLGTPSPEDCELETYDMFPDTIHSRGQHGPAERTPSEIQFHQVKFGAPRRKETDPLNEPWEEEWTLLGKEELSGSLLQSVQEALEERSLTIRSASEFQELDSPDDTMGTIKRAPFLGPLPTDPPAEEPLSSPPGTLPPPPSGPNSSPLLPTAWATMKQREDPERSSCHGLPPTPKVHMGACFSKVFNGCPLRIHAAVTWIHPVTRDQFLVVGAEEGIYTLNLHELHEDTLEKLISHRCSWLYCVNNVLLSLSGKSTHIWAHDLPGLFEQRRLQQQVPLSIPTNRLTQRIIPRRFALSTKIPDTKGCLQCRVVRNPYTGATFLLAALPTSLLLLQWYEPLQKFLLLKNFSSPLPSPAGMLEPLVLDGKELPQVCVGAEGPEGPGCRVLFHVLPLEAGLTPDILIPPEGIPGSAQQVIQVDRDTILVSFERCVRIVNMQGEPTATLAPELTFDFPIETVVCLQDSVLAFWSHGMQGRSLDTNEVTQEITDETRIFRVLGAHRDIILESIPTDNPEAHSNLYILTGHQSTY
Particulars: at 0.1 µM.

The target in test [19] is T5, Mitogen-activated protein kinase kinase kinase kinase 2 (Homo sapiens). As to conditions: at 1 µM.
The target in test [20] is Mitogen-activated protein kinase kinase kinase kinase 4 (Homo sapiens) (UniProt O95819). Particulars: at 0.1 µM.

NT-3 growth factor receptor (Homo sapiens), sequence (Q16288 32-839 limits assumed): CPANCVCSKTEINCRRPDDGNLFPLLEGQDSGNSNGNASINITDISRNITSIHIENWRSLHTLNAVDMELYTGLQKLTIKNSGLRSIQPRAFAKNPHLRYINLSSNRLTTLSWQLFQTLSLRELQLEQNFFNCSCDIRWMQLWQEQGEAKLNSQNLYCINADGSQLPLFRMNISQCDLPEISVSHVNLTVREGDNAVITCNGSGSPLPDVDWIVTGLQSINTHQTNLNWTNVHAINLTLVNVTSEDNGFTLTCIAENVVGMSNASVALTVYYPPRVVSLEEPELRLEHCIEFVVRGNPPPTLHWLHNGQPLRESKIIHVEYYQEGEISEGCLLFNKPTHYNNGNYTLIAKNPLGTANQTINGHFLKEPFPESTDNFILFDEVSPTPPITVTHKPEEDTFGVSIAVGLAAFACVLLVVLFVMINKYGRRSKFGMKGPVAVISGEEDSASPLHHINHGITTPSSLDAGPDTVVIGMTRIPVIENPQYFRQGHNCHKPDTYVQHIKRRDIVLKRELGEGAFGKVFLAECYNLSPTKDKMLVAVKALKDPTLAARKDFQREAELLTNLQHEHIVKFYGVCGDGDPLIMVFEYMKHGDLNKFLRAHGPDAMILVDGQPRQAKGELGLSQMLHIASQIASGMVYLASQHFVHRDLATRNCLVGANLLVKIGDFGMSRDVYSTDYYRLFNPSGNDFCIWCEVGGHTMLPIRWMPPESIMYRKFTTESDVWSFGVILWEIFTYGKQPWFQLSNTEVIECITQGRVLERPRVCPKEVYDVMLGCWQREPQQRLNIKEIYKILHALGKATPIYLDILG
Aurora kinase B (Homo sapiens), sequence (Q96GD4 whole entry): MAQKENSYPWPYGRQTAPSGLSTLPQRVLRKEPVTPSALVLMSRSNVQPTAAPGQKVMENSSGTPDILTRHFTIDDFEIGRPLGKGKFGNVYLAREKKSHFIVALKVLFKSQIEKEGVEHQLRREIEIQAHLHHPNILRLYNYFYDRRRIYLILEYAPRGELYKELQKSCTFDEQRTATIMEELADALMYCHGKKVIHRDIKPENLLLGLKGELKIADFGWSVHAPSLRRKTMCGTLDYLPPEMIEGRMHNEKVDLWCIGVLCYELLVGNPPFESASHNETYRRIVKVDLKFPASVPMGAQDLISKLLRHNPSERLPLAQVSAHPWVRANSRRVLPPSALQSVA
BDNF/NT-3 growth factors receptor (Homo sapiens), sequence (Q16620 32-822 limits assumed): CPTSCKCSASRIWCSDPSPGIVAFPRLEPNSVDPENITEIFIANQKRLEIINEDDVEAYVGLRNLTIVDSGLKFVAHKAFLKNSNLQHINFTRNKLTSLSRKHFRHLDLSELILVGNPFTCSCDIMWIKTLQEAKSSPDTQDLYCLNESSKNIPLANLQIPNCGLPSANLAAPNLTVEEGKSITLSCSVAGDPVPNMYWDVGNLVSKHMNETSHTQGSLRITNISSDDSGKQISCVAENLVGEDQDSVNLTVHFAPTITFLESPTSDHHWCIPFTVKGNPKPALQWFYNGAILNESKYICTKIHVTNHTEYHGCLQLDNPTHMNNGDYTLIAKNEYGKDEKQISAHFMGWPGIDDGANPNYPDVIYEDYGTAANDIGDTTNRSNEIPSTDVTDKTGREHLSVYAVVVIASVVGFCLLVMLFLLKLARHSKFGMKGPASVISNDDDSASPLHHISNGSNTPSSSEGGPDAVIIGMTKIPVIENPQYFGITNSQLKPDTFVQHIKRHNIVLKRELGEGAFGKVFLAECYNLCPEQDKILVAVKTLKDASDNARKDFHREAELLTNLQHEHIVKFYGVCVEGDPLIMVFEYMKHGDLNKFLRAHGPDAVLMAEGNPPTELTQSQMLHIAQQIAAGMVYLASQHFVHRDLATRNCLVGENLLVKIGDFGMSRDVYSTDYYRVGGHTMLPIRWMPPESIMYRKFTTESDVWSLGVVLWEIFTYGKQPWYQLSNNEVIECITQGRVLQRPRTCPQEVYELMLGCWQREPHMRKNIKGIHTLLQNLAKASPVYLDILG
High affinity nerve growth factor receptor (Homo sapiens), sequence (P04629 33-796 limits assumed): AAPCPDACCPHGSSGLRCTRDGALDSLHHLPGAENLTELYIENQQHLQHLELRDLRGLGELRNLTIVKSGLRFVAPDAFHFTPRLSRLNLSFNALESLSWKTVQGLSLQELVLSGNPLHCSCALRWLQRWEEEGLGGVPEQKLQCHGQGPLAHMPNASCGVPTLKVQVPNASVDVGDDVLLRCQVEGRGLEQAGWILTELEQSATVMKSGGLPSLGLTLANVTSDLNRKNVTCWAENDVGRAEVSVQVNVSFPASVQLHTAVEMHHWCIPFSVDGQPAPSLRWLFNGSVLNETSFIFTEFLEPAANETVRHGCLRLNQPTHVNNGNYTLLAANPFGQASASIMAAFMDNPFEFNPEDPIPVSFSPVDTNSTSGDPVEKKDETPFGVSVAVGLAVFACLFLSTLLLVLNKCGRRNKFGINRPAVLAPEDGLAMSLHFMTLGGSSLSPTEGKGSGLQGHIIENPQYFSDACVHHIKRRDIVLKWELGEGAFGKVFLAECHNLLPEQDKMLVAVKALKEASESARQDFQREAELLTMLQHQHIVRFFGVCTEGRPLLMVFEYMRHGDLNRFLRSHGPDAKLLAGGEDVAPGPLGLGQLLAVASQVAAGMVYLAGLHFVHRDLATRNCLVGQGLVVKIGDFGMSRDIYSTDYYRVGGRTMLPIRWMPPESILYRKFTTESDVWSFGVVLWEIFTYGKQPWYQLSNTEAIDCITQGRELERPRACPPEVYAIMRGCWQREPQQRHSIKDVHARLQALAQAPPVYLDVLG
Non-receptor tyrosine-protein kinase TYK2 (Homo sapiens), sequence (P29597 whole entry): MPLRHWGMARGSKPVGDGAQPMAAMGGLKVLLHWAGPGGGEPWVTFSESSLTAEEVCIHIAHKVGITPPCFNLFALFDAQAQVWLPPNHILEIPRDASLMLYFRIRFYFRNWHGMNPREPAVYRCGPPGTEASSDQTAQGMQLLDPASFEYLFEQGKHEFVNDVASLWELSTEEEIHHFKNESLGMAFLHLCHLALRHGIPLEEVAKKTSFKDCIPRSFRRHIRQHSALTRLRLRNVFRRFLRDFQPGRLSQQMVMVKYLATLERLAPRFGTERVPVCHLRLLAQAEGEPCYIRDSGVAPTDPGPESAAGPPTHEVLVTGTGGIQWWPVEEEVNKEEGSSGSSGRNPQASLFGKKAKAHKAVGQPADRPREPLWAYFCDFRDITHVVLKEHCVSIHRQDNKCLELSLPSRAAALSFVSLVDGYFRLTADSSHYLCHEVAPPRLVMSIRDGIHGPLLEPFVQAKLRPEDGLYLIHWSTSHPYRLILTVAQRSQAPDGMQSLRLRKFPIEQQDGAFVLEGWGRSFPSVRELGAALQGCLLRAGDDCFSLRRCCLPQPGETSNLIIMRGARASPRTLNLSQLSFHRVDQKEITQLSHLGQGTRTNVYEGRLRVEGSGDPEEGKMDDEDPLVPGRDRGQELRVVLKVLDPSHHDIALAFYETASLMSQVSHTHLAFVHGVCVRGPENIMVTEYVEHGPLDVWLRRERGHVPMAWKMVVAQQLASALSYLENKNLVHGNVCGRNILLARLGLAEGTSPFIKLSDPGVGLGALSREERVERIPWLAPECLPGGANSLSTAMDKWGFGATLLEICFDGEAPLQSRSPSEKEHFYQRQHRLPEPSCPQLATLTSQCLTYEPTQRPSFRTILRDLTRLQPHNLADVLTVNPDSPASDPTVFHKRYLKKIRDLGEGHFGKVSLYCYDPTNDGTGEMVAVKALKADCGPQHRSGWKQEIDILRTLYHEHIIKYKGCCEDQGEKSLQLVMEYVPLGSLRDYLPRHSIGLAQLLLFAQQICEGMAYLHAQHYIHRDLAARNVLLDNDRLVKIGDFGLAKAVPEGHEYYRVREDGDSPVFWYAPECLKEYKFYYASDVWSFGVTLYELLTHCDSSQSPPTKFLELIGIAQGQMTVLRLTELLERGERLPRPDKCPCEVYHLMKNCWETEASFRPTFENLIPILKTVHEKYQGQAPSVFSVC
Serine/threonine-protein kinase 10 (Homo sapiens), sequence (O94804 whole entry, looked up): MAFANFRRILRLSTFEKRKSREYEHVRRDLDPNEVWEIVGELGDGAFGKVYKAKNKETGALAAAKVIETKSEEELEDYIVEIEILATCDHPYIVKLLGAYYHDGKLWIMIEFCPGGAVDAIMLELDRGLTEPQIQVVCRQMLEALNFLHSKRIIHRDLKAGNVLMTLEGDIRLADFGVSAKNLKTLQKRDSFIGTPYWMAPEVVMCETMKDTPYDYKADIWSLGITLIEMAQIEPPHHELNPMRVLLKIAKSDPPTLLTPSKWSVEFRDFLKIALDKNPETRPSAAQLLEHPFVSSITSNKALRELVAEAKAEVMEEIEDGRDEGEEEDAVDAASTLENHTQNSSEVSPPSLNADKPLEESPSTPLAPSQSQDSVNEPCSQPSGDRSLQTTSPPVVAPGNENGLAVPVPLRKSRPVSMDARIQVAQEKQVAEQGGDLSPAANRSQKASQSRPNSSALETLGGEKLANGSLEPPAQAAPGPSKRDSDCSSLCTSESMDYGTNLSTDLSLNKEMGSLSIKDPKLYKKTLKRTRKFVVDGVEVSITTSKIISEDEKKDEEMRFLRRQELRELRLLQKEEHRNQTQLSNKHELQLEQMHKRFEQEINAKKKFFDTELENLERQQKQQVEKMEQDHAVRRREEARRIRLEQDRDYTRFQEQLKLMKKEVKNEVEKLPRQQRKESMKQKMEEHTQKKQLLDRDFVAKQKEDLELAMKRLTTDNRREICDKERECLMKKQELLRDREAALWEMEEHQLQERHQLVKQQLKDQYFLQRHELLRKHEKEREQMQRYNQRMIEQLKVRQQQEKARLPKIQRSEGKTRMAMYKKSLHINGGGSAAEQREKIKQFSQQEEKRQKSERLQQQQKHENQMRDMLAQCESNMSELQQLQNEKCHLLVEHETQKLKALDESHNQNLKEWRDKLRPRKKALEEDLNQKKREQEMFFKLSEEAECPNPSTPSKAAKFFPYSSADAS

For `Clc1ccc(-c2nn3ncccc3c2-c2ccnc(Nc3ccccc3)n2)cc1`, the inhibition (commonly the change of the read-out against control, counted positive when it falls) in [1] stood at 6%; in test [2], 2.34%; in [3] it was 3.72%; in test [4], 1.69%; in test [5], 2.21%; in test [6] it was 3.54%. Also, the inhibition in test [7] was 14.9%; in [8] it was 0.28%; in test [9], 4.5%; in test [10], 0.9%; in test [11], 25.5%; in [12], 3.6%. In addition, the inhibition in test [13] was 20.2%; in [14], 1.35%; in test [15], 36.1%; in test [16] it was 4.2%; in [17], 40.8%; in [18], 1.09%. Moreover, the inhibition came out at 5.08% in test [19] and 5.07% in test [20].

For the compound `FC(F)(F)c1cccc(-c2nn3ncccc3c2-c2ccnc(Nc3ccc4c(c3)OCCO4)n2)c1`, the inhibition in test [1] is 3.48%; in [2], 1.94%; in test [3], 3.39%; in test [4], 0.62%; in test [5], 3.72%; in [6], 3.11%. The inhibition was 9% in test [7]; -2.27% in [8]; 14.6% in test [9]; 2.64% in test [10]; 24.7% in test [11]; 4.28% in test [12]. Besides, the inhibition in test [13] was 12.4%; in test [14], 1.81%; in test [15], 19.9%; in [16] it was 3.84%; in test [17], 19.8%; in test [18], 1.35%. Moreover, the inhibition in [19] came to 12.2%; in test [20] it was 7.12%.

Take `COc1ccc2[nH]c3c4[nH]c5ccc(OC)cc5c4c4c(c3c2c1)C(=O)NC4=O`: the inhibition in test [1] came out at 16.6%; in [2] it was 7.79%; in test [3] it was 33.9%; in test [4], 8.83%; in test [5] it was 41.5%; in test [6], 2.51%. Besides, the inhibition in [7] is 14.6%; in [8], -2.11%; in test [9], 34.6%; in test [10], 7.28%; in test [11], 68.8%; in [12], 20.7%. Moreover, the inhibition was 66.9% in test [13]; 12.4% in test [14]; 86.8% in [15]; 9.72% in test [16]; 40.2% in test [17]; 2.06% in test [18]. The values for the inhibition in test [19] and in test [20] were 12.1% and 84.6%, respectively.

For the compound `Cc1cccc2c1NC(=O)/C2=N\Nc1ccc(S(N)(=O)=O)cc1`, the inhibition amounted to 1.49% in [1]; 2.26% in test [2]; 1.7% in test [3]; 0.44% in test [4]; 6.52% in test [5]; 4.98% in [6]. The inhibition in [7] is 6.66%; in test [8], -2.96%; in [9], 9.17%; in [10], 3.73%; in [11], 8.68%; in test [12], 3.31%. The inhibition in test [13] worked out at 7.09%; in test [14], 2.56%; in [15], 12.1%; in test [16], 3.27%; in [17], 4.33%; in [18], 0.93%. For the same compound, the values for the inhibition in test [19] and in [20] were 0.8% and 10.1%, respectively.

On to `COc1ccc(-c2cc(-c3c[nH]nc3-c3ccccn3)ccn2)cc1`, for which the inhibition is 3.12% in test [1]; 3.7% in [2]; 3.9% in test [3]; 3.2% in test [4]; 5.62% in [5]; 1.77% in [6]. The inhibition in test [7] was 3.18%; in [8] it was -6.95%; in test [9] it was 10.5%; in test [10], 3.7%; in test [11], 5.58%; in test [12], 4.41%. In addition, the inhibition in [13] is 5.71%; in [14] it was 2.12%; in test [15], -1.66%; in test [16], 5.75%; in test [17], 8.57%; in test [18], 1.74%. In addition, the results for the inhibition in test [19] and in [20] were 2.15% and 35.5%, respectively.

As for `O=S(=O)(CCNCc1ccc(-c2ccc3ncnc(Nc4ccc(OCc5cccc(F)c5)c(Cl)c4)c3c2)o1)c1ccccc1`, the inhibition in [1] was 1.84%; in test [2], 3.5%; in [3] it was 5.72%; in test [4], 3.32%; in test [5], 5.45%; in [6], -1.02%. The inhibition was 5.43% in test [7]; -1.8% in [8]; 9.69% in test [9]; 6.02% in test [10]; 6.24% in test [11]; 5.41% in [12]. Besides, the inhibition was 11.8% in test [13]; 2.93% in test [14]; 10.2% in [15]; 9.92% in test [16]; 17.5% in test [17]; 2.04% in [18]. The inhibition in test [19] is 5.59%; in [20], 4.02%.

For the compound `COc1ccc2c(-c3ccnc(Nc4cccc(OC(F)(F)F)c4)n3)cnn2n1`, the inhibition in test [1] came out at 11.1%; in test [2] it was 2.97%; in test [3] it was 7.33%; in [4], 2.73%; in test [5], 12.3%; in test [6], 2.09%. For the same compound, the inhibition in test [7] was 5.53%; in [8], -3.37%; in [9], 17.1%; in test [10] it was 0.72%; in test [11] it was 33.9%; in test [12], 5.14%. Also, the inhibition in [13] was 28.8%; in test [14], 2.02%; in test [15], 56.9%; in [16], 4.75%; in test [17] it was 10.6%; in test [18] it was 0.05%. Further, the results for the inhibition in test [19] and in [20] were 5.46% and 4.63%, respectively.
